Hit rate of the full screen: of about 390,000 compounds, about 17,000 (4.4%) were called active. Another 8% or so got no clear call; they are omitted. The call rests on the fitted dose curve; in most records, active means well fitted inhibition curve with a large enough effect; inconclusive means small, poorly fitted or top-dose-only effect; inactive means no such curve, though single readings can be large or run the other way. The list comes from a sample in which actives are over-represented; it also holds similar structures and randomly drawn compounds. A call without a number means that no potency is given here.
Target: Lysine-specific demethylase 4A (Homo sapiens) (UniProt O75164)
Assay: qHTS Assay for Inhibitors of JMJD2A-Tudor Domain; further: nearly all actives have a fitted effect of over 50% in size
Conditions: AlphaScreen JMJD2A-Tudor / H3K4me3 peptide binding; series mostly up to 114 µM
Potency means the concentration at half of the fitted maximal effect.

Chain of Lysine-specific demethylase 4A (Homo sapiens) (O75164 whole entry, looked up, the tested form may be a part): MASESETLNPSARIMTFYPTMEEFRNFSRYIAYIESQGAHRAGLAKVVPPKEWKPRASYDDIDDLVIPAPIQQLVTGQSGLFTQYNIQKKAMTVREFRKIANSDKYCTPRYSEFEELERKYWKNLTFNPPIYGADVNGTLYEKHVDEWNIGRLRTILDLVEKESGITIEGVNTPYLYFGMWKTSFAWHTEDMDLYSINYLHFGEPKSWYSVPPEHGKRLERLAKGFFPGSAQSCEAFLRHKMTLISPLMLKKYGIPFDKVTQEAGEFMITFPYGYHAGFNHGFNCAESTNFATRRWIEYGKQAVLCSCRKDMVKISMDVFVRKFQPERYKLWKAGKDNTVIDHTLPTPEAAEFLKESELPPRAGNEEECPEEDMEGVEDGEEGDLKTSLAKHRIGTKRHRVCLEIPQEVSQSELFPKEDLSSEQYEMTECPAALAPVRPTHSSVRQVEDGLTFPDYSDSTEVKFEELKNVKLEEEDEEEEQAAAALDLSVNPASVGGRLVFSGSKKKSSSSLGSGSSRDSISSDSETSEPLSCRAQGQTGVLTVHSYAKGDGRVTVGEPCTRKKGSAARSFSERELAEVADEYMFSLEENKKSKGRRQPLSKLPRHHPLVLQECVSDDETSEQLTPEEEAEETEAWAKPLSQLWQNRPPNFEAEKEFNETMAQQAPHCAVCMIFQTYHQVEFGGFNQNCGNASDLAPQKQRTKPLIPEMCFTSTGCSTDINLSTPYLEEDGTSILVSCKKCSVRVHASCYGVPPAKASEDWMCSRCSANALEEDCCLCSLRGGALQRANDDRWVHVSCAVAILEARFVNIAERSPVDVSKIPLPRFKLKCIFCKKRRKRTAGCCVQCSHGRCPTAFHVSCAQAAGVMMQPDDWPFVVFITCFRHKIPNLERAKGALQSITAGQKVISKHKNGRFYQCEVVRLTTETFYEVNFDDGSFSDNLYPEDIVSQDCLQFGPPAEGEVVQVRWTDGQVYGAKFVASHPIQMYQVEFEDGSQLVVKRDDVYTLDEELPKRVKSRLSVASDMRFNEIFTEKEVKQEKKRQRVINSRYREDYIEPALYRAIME

Structure (SMILES) | Potency
CC(C)(C)c1ccc(/C=C/C(=O)Nc2ncccn2)cc1 | inactive
Cc1ccc(-c2onc(C)c2C)cc1S(=O)(=O)Nc1ccccn1 | inactive
CCOc1c(CNCc2ccc(C(=O)O)cc2)cccc1OC | inactive
CCOC(=O)C1CCN(C(=O)CSc2c3c(nc4ccc(Cl)cc24)CCCC3)CC1 | inactive
COc1ccc(Cl)cc1NC(=O)CCS(=O)(=O)c1ccc(Br)cc1 | 22.4 µM (active)
CC(C)(C)CN1C(=O)C(=O)NC[C@H]1Cc1cccc2ccccc12 | inactive
Cc1ccc(S(=O)(=O)N(Cc2nc(-c3ccc(Cl)cc3)no2)C2CCCCC2)cc1 | inactive
CCCN(CCC)C(=O)C(Cc1ccccc1)NS(=O)(=O)c1ccc2c(c1)c(=O)n(C)c(=O)n2C (stereo not drawn) | inactive
COc1ccccc1-c1nnc(-c2ccc(F)cc2)o1 | inactive
CCOc1ccccc1/C=N/Nc1nc2ccccc2o1 | 17.8 µM (active)
Cc1cccc(NC(=O)C2CCN(S(=O)(=O)c3c(C)noc3/C=C/c3ccco3)CC2)c1 | inactive
O=C(C1CC(=O)N(C2CCCCC2)C1)N1CCN(c2ccccc2)CC1 (stereo not drawn) | inactive
COc1ccccc1CNC(=O)c1ccccc1NC(=O)c1nsc2ccccc12 | inactive
COC(C(=O)Nc1ccc(C(C)=O)cc1)c1ccccc1 (stereo not drawn) | inactive
O=C(CSc1ncc(S(=O)(=O)c2ccc(Br)cc2)c(=O)[nH]1)Nc1ccc2c(c1)OCCO2 | inactive
CS(=O)(=O)C1=NN2C(=N)/C(=C\c3ccc(OCCOc4ccccc4)cc3)C(=O)N=C2S1 | 56.2 µM (active)
CCOC(=O)C1CCN(C(c2ccc(F)cc2)c2sc3nc(-c4ccco4)nn3c2O)CC1 (stereo not drawn) | inactive
CCC(=O)N1CCc2cc(S(=O)(=O)NC(C(=O)Nc3ccc(C(C)=O)cc3)C(C)C)ccc21 (stereo not drawn) | inactive
COc1ccccc1-n1cn[nH]c1=S | 25.1 µM (active)
COc1ccc(N2CCN(S(=O)(=O)c3ccc(-c4coc(C)n4)cc3)CC2)cc1 | inactive
CCN(CC)c1ccc(C2C(C(N)=O)=C(C)Nc3nc(SCc4ccccc4)nn32)cc1 (stereo not drawn) | inactive
O=C(c1cccnc1)N(c1cc2sc(=O)oc2c2ccccc12)S(=O)(=O)c1ccccc1 | 25.1 µM (active)
Cc1cc(C)cc(NC(=O)CSc2nc(=O)n(CCN3CCOCC3)c3c2CCC3)c1 | inactive
CC[C@@H](C)[C@@H](C(=O)N1CCN(C(=O)OC(C)(C)C)CC1)n1cc(CCC(=O)O)nn1 | inactive
CCOC(=O)c1c(NC(=O)/C=C/c2ccc(OC)cc2)sc2c1CCC(C)C2 (stereo not drawn) | inactive
CC1=C(C(=O)OCc2ccc(C)cc2)C(c2c(Cl)cccc2Cl)CC(=O)N1 (stereo not drawn) | inactive

Structure (SMILES) | Potency
CCNC(=S)N1CCN(c2ncccn2)CC1 | inactive
CCOc1ccc(-c2cc3nc(C4CCN(C(=O)OC(C)(C)C)CC4)c(C(=O)Nc4ccc(C(=O)OC)cc4)cn3n2)cc1 | inactive
COc1ccc(NC(C(=O)Nc2cccc(C(C)=O)c2)c2ccccc2)cc1 (stereo not drawn) | 17.8 µM (active)
Brc1ccc(/C=N/N2CCN(C3c4ccccc4-c4ccccc43)CC2)s1 | inactive
Cc1ccc(-n2c(-c3ccc(Cl)cc3)n[nH]c2=S)cc1 | 50.1 µM (active)
CCCn1c(=N)n(CC(O)COc2ccccc2OC)c2ccccc21 (stereo not drawn) | inactive
CC(=O)Nc1ccc(S(=O)(=O)N2CCN(c3ccccc3)CC2)cc1 | inactive
Oc1ccccc1/C=N/n1c(-c2cccs2)n[nH]c1=S | 22.4 µM (active)
Cc1ccc(C)c(Cn2c(=O)n(CCC(=O)NCc3ccc4c(c3)OCO4)c(=O)c3sccc32)c1 | inactive
CCC1CN(S(=O)(=O)c2cc(-c3cc(C)no3)ccc2C)c2cc(C)ccc2O1 (stereo not drawn) | inactive
COc1ccc(NCc2nnc(SCc3ccccc3)n2-c2ccc(OC)cc2)cc1 | 50.1 µM (active)
Cc1cc(C)n(CC(O)CN(c2ccccc2)S(=O)(=O)c2ccc3ccccc3c2)n1 (stereo not drawn) | inactive
CCCCNc1ccc(-c2nc(-c3ccncc3)no2)cc1[N+](=O)[O-] | inactive
CCc1ccccc1NC(=O)c1cnn(-c2ccc(F)cc2)c1C1CCNCC1 | inactive
Cc1cccc(C(=O)Nc2ccc(-c3nc4ccccc4s3)c(C)c2)c1 | inactive
CC(=O)Nc1c(C)nn(-c2ccccc2)c1N1CCC(C(=O)Nc2cc(Cl)ccc2C)CC1 | inactive
CCc1ccc(NC(=O)CN2CCSc3ccc(S(=O)(=O)N4CCCC4)cc32)cc1 | inactive
COc1cc(/C=N/O)cc(Br)c1OS(=O)(=O)c1ccc(C)cc1 | inactive
O=S1(=O)CCN(Cc2ccccc2Cl)CC1 | inactive
CCCCNC(=O)C1CCC(=O)N1CCc1ccccc1 (stereo not drawn) | inactive
CSc1ccc(CCNC(=O)c2cnn(-c3ccccc3)c2-n2cccc2)cc1 | inactive
COc1cc(OC)c(C(=O)Nc2ccccc2-c2ccccc2)cc1OC | inactive
COc1cc(OC)c(NC(=O)c2c3c(nn2C)-c2ccccc2SC3)cc1Cl | inactive
COc1ccc(S(=O)(=O)/N=C2\C=C(NS(=O)(=O)c3ccccc3)C(=O)c3ccccc32)cc1 | 39.8 µM (active)
Cc1ccc(Cl)cc1N1CCN(C(=O)c2cccn3c(=O)c4cc(Cl)ccc4nc23)CC1 | inactive
Cc1nc2c(-c3ccccc3)c(C)nn2c(C)c1CCC(=O)NCCc1ccccc1 | inactive

Structure (SMILES) | Potency
Oc1ccc(C2Nc3cccc4cccc(c34)N2)cc1 | 44.7 µM (active)
CCc1nn(CC(=O)N2CCN(c3cccc(C(F)(F)F)c3)CC2)c(=O)c2cc3occc3n12 | inactive
CCCNC(=O)c1ccc(Cn2c(SCC(N)=O)nc3ccccc3c2=O)cc1 | inactive
Cc1ccccc1CNC(=O)Cn1c(C)c2cnn(-c3ccccc3)c(=O)c2c1C | inactive
N#CN1CCC(NS(=O)(=O)c2cccc(F)c2)C1 (stereo not drawn) | inactive
CCOCCCNC(=O)c1c(NC(=O)Cc2coc3ccc(C)cc23)sc2c1CCC2 | inactive
C=Cc1ccc(C(=O)N2CCCC(CCC(=O)N3CCN(c4ccccn4)CC3)C2)cc1 (stereo not drawn) | 56.2 µM (active)
Cc1ccc(F)cc1S(=O)(=O)N1CCC(c2nc3ccccc3s2)CC1 | inactive
Cn1c(=O)sc2cc(NS(=O)(=O)c3ccc(C(C)(C)C)cc3)ccc21 | inactive
Cc1c(NS(=O)(=O)c2ccc(NC3CCCC3)c([N+](=O)[O-])c2)c(=O)n(-c2ccccc2)n1C | inactive
CNC(=O)N1c2ccccc2C=Cc2ccccc21 | inactive
CCOC(=O)c1cc2c(=O)n3ccccc3nc2n(CC2CCCO2)c1=NC(=O)c1ccc(C(C)(C)C)cc1 (stereo not drawn) | inactive
CSc1nc(-c2ccc(F)cc2)nc2c1Cc1c(CO)cnc(C)c1O2 | inactive
O=C(O)c1c(CNCc2cccc(F)c2)c2ccccc2n1Cc1ccccc1 | inactive
CSCCC(NC(=O)c1ccco1)C(=O)Nc1cc(C)ccn1 (stereo not drawn) | inactive
COc1ccc(NC(=O)C2CCCN(S(=O)(=O)c3cccc4nonc34)C2)cc1Cl (stereo not drawn) | inactive
COc1ccc(-c2nn3c(=O)cc(CN4CCN(C(=O)c5ccc(OC)c(OC)c5)CC4)nc3s2)cc1 | inactive
Cc1ccc(SCC(=O)N2CCN(c3ccc(F)cc3)CC2)cc1 | inactive
COc1cccc(OC)c1C(=O)N1CCN(Cc2cccnc2)CC1 | 5.01 µM (active)
Cc1cc(C(=O)OCC(=O)Nc2nccs2)c2ccccc2n1 | 20 µM (active)
CC(=O)Nc1ccc(NC(=O)CS(=O)(=O)c2cn(CC(=O)N3CCCCC3)c3ccccc23)cc1 | inactive
Cc1cc(C)n2nc(SCC(=O)NC(=O)NCc3ccco3)nc2n1 | 20 µM (active)
CCC(C)NC(=O)Cn1c(=O)n(-c2ccc(Cl)cc2)c(=O)c2c3c(sc21)CCCC3 (stereo not drawn) | inactive
CCCN(C(=O)Cn1ncc2c([nH]c3ccc(C)cc32)c1=O)c1ccccc1C | inactive
CSCCC(NC(=O)c1cc([N+](=O)[O-])cc([N+](=O)[O-])c1)c1nc2ccccc2[nH]1 (stereo not drawn) | inactive
COc1cccc(CNC(=O)C(NS(=O)(=O)c2ccc3nc(C)sc3c2)C(C)C)c1 (stereo not drawn) | inactive

Structure (SMILES) | Potency
COc1cc(/C=C2/SC(=S)N(Cc3ccccc3)C2=O)cc(OC)c1O | 3.55 µM (active)
O=S(=O)(c1cccs1)N1CCN(Cc2ccccc2)CC1 | inactive
COc1ccc(-n2cnc3cc(C(=O)NC4CCCC4)ccc32)cc1 | inactive
CCOC(=O)NNc1cc(C(F)(F)F)ccn1 | inactive
CN1/C(=c2/s/c(=C3/C(=O)N(c4ccccc4)NC3=Nc3ccccc3)n(C)c2=O)C(C)(C)c2ccccc21 | 28.2 µM (active)
CCOC(=O)N1CCN(C(=O)C2CCN(Cc3ccc(OC)cc3OC)CC2)CC1 | 1 µM (active)
Cc1ccc(NC(=O)C2CCCN2C(=O)OCc2ccccc2)cc1C (stereo not drawn) | inactive
CC(=O)Nc1cccc(/C(C)=N/NC(=O)c2c(-c3ccccc3Cl)noc2C)c1 | inactive
CCOc1ccc(NC(=O)c2ncoc2-c2ccco2)cc1 | inactive
Cc1ccc(CN2CCCn3nc(C(=O)NCc4ccccc4Cl)cc3C2=O)cc1 | inactive
CC1=C(c2ccc(C)c(C)c2)S(=O)(=O)NC1=NCc1ccccc1Cl | inactive
COc1ccc(Cl)cc1NC(=O)CCS(=O)(=O)c1cc2c(cc1C)NC(=O)CO2 | inactive
Cc1ccc(C(=O)CSc2nc(-c3ccccc3)nc3c2CCCC3)c(C)c1 | inactive
Cc1ccc(S(=O)(=O)n2nc(-c3ccc(Cl)cc3)nc2NCc2ccccc2)cc1 | inactive
COc1ccc(-c2noc(CSc3nnc(-c4ccccc4)n3-c3ccc(F)cc3)n2)c(OC)c1 | inactive
CC(=O)Nc1ccc(NS(=O)(=O)c2ccc3c(c2)NC(=O)CC(=O)N3)cc1 | inactive
O=[N+]([O-])c1cccc(S(=O)(=O)NCc2ccccn2)c1 | inactive
Cc1n[nH]c(=S)n1/N=C/c1ccc(Br)o1 | 7.94 µM (active)
CCOC(=O)C(Sc1ncc(C#N)c(N)n1)C(C)C (stereo not drawn) | 44.7 µM (active)
COc1ccc(-c2nc3sc(CCNS(=O)(=O)c4ccc(F)c(C)c4)c(C)n3n2)cc1 | inactive
O=C(CN1CCN(Cc2ccc(Cl)cc2)C1=O)NCc1ccc(F)cc1 | inactive
CC1(C)C2CCC1(C)C(OC(=O)c1ccc(O)cc1)C2 (stereo not drawn) | inactive
C=CCNC(=O)c1ccc2nc(-c3ccco3)c(-c3ccco3)nc2c1 | inactive
CC(C)n1cnc2c(NCc3ccccc3)cc(OCC3CCN(C)CC3)cc21 | 39.8 µM (active)
COc1cccc(NC(=O)c2ccc3nc(CCc4ccccc4)oc3c2)c1 | inactive

Source: PubChem BioAssay AID504339 (National Center for Advancing Translational Sciences (NCATS), 2011)
